From ChEMBL document CHEMBL3988442, “University of Dundee, Small-Polar-MMV Screening Library” (2021) come the findings set out here.

Each structure is given as a SMILES string. In all, about 48,000 compounds went through this assay and about 13,000 (27%) showed an effect of 50% or more. This is one part of the list.

The test system of the experiment is Wolbachia pipientis. The experiment can be described thus: Anti-Wolbachia Cell-Based Screen. Format: functional. The note with it: 5 µM. Also noted: scale not given: in the data most compounds retested in dose-response had high values.
Regarding `CCN(CC)C(=O)C1CCC2(CCNCC2)O1.Cl` (stereo not drawn), the “Percent Effect” value is given as -5.53%. The result for `O=C(c1ccc2c(c1)COC2)N1CCC(Nc2ccccc2)CC1` reads 5.047%. The result for `Cn1cc(CN2C[C@H]3CN(c4cncnc4)C(=O)[C@H]3C2)cn1.O=C(O)C(F)(F)F` reads -0.6359%; that for `CCN1CCC12CCN(C(=O)c1cc(C)on1)C2.O=C(O)C(F)(F)F` (stereo not drawn), -17.49%; that for `CN(C)CCN1CCN(CC2CC2)c2ncccc2C1`, 104.8%.

For `CN1CCN(C[C@@H]2OC[C@H]3CN(Cc4ccncc4)CC[C@H]32)CC1`, the “Percent Effect” value was 117.8%. The result for `CCc1cc(CNCc2ccccc2N(C)C2CCN(C)CC2)on1` reads 10.76%.

Regarding `CCC(O)CN1CCN(C(=O)Cc2nc(-c3ccco3)oc2C)CC1` (stereo not drawn), the “Percent Effect” value is -5.833%. The result for `COCc1cncc2c1CCN(Cc1cnn(C)c1)C2.O=C(O)C(F)(F)F.O=C(O)C(F)(F)F` reads 0.729%; that for `CN(C)[C@@H]1CN(Cc2cnn(C)c2)[C@@H]2COC[C@H]12.O=C(O)C(F)(F)F.O=C(O)C(F)(F)F.O=C(O)C(F)(F)F`, -10.13%. Consider `Oc1cccc(CN2C[C@H]3CC[C@@H]2CN(Cc2ccncc2)C3)c1`, for which the “Percent Effect” value is listed as -4.265%. The result for `CCN1CCC2(CC1)CC(Nc1ncccn1)CO2` (stereo not drawn) reads -3.551%; that for `Cc1noc(C)c1CN1CC[C@H]2O[C@@H](C(=O)N3CCCC3)CC[C@H]21.O=C(O)C(F)(F)F`, 9.45%; that for `CC(C)c1nc(N2CCN3CCCC3C2)c2cnn(C)c2n1` (stereo not drawn), 18.47%. Take `CC(C)(C)n1cc(C2=CCN(CCc3ccccn3)CC2)cn1`: the “Percent Effect” value is on record as 15.47%. `O=C(CCc1cscn1)N1CCC(C(=O)O)(c2ccccc2)CC1`: the “Percent Effect” value was found to be -1.592%. The result for `Cc1nc(CN2CCN(C(=O)COc3c(C)ccc(C)c3C)CC2)no1` reads 0.1735%; that for `CC(C)N1[C@H](Cn2cncn2)C[C@@H]2CNCC[C@@H]21.Cl.Cl`, -6.101%. Consider `Cc1ncc(CC(=O)N2C[C@@H]3CC[C@H](C2)N(CC2CCC2)C3)c(=O)[nH]1`, for which the “Percent Effect” value was 1.908%. `CN1C(=O)C2(CCN(Cc3nccn3C)CC2)c2ccccc21.O=C(O)C(F)(F)F`: the “Percent Effect” value worked out at -27.57%. The result for `CCCN1CCN(C(=O)c2ccc(Cl)cn2)[C@H]2CS(=O)(=O)C[C@H]21` reads 7.172%; that for `Cc1csc(CN2CC[C@H]3C[C@H](c4ccncn4)O[C@@H]3C2)n1`, 0.9996%; that for `CC(C)(C)n1cc(C(=O)NCCCn2ccnc2)c2cccnc21`, 3.37%. Consider `Cc1ccc(CN2CC3(CCN(C(=O)c4cccnc4)C3)C2)o1.O=C(O)C(F)(F)F.O=C(O)C(F)(F)F`, for which the “Percent Effect” value was determined as 90.74%. In the case of `Cc1nc(CN2CCO[C@@H]3CC(COc4ccccn4)C[C@H]32)cs1.O=C(O)C(F)(F)F.O=C(O)C(F)(F)F` (stereo partly drawn) it was 94.34%; in that of `CC(Cc1ccccc1Br)NC(=O)CCS(C)(=O)=O` (stereo not drawn), 11.71%. As for `Cc1cccc(CN2C[C@@H]3COC[C@]3(COCC(=O)N(C)C)C2)n1.O=C(O)C(F)(F)F.O=C(O)C(F)(F)F`, the “Percent Effect” value was 109.1%. The result for `O=C(O)C(F)(F)F.O=C(O)C(F)(F)F.c1cncc(CO[C@H]2CC[C@H]3[C@@H]2OCCN3C2CCOCC2)c1` reads -9.441%. Turning to `CCOCC(O)CN1CCN(C(=O)Cc2ccccc2C)CC1` (stereo not drawn), the “Percent Effect” value was determined as -8.235%. For `Cc1ccc(C(=O)N2C[C@@H]3CCN(C(C)C)C[C@@H]3C2)cn1.O=C(O)C(F)(F)F`, the “Percent Effect” value is reported as -22.14%. In the case of `CCc1noc(CN2CCOC3(CCCC3)C2)n1` it was 98.78%; in that of `COc1cc(N2C[C@H]3CCN(CCN4CCCC4)C[C@H]3C2)ncn1.O=C(O)C(F)(F)F.O=C(O)C(F)(F)F`, -9.875%; in that of `Cc1ccc(-c2noc(CC[C@@H]3CCCN4CCCC[C@H]34)n2)nn1`, -24.46%. The result for `O=S1(=O)CCC(n2cc(C3=CCN(CCn4cccc4)CC3)cn2)C1` (stereo not drawn) reads -6.845%. The result for `O=C(O)C(F)(F)F.O=C(O)C(F)(F)F.c1ccc(CO[C@@H]2C[C@H]3CN(c4ncccn4)CCN3C2)cc1` reads 2.223%; that for `Cc1cccc(CN2C(=O)CC[C@H]3[C@@H]2CCN3CC(=O)N(C)C)n1.O=C(O)C(F)(F)F.O=C(O)C(F)(F)F`, 6.381%; that for `O=C(O)C(F)(F)F.O=C(O)C(F)(F)F.O=C1[C@H]2CN(C3CCOCC3)C[C@H]2CN1Cc1ccncc1`, -10.38%.

As to `CC(C)N1CC[C@@H]2OC[C@H](C(=O)Nc3cccnc3)C[C@@H]2C1.O=C(O)C(F)(F)F.O=C(O)C(F)(F)F`, the “Percent Effect” value was found to be 84.8%.

As to `CC[C@H](C)[C@@H](CO)NC(C)Cc1ccc(F)cc1` (stereo partly drawn), the “Percent Effect” value was 95.88%.

Consider `Cl.NCC1(c2cccc(Br)c2)CCOCC1`, for which the “Percent Effect” value was -3.113%. As to `O=C(O)C(F)(F)F.c1cc(COC[C@H]2CCC[C@]23CNCCO3)ccn1`, the “Percent Effect” value is 99.79%. The result for `Cc1ccc(CN2CCO[C@@H]3[C@@H](OCc4cccnc4)CC[C@@H]32)o1` reads 103.6%; that for `O=C(O)C(F)(F)F.O=S(=O)(C1CC1)N1CCOC2(CCCN(Cc3ccccn3)C2)C1` (stereo not drawn), 85.16%. The result for `O=C(c1ccnc(-n2cnnc2)c1)N1CCCC2(CCNC2)C1` (stereo not drawn) reads -10.09%. The result for `c1cc(NC2CC3(CCN(Cc4cc[nH]n4)C3)C2)ncn1` (stereo not drawn) reads -10.13%; that for `O=C(c1cc(F)cc(F)c1)N1C[C@H]2CNC[C@H]2C1`, -1.943%. On to `Cc1noc(C)c1CN1C[C@H](OCC(=O)N(C)C)[C@H]2COC[C@H]21.O=C(O)C(F)(F)F`, for which the “Percent Effect” value is -5.936%. In the case of `CCn1ccnc1CN1CCNCC1C.Cl.Cl` (stereo not drawn) it was 0.9214%.
